# Assay results reported in PubChem BioAssay AID602140 (NMMLSC, 2011).
# Where “and” joins values, the source holds several entries; their conditions need not be identical. Identical values can stand only once. The list shows a part of the results. Unmarked numbers belong to inactive results. The rule behind the calls is not given here.
# Test system: Botulinum neurotoxin type F light chain protease (Clostridium botulinum)
# Test: inhibition of botulinum toxin F LC protease – biochemical, flow cytometry, cherry pick 1, confirmation (AID 602140)
# Settings: multiplex microsphere protease cleavage assay, at 10 µM, hits give high values
row,SMILES,inhibition
1,O=C(O)c1cc(S(=O)(=O)NC2CCCc3ccccc32)ccc1O (stereo unspecified),-1.4%
2,CC(=O)Nc1ccc(Oc2ccc3c(c2)C(=O)NC3=O)cc1,-3.5%
3,CC(=O)c1cccc(NC(=O)N2CCCC2C(=O)NCCc2ccccc2)c1 (stereo unspecified),0%
4,Cc1ccccc1NC(=O)c1cc(S(=O)(=O)Nc2cccc(C(=O)O)c2)ccc1Cl,-1.9%
5,CC1CCc2c(sc3nc4n(c(=O)c23)CCS4)C1 (stereo unspecified),-5.8%
6,COc1ccccc1C1CCN(C(=S)Nc2ccc(Br)cc2)CC1,4.3%
7,O=C(Nc1nnc(CCc2ccccc2)s1)C1CCCO1 (stereo unspecified),-7%
8,COc1ccc(C2CC(c3cccs3)=NN2c2nc(C)c(C(C)=O)s2)cc1OC (stereo unspecified),-1.7% and 7.1%
9,O=S(=O)(NC1CCCCC1N1CCC(O)CC1)c1ccc(Cl)cc1 (stereo unspecified),2.2%
10,COCc1cc(=O)[nH]c(SC)n1,-4.2%
11,Cc1ccc(-c2nc(-c3cccnc3)sc2CC(=O)Nc2ccc(C)c(Cl)c2)cc1,-18.6%
12,CCCSc1nc2sc3c(c2c(=O)n1-c1ccc(OC)cc1)CCN(C)C3,5.3%
13,COCCn1nnnc1C(c1cc2ccc(OC)cc2[nH]c1=O)N1CCc2ccccc2C1 (stereo unspecified),-9.6%
14,CCOc1nnc(C)c2c(C)n(-c3cccc(Cl)c3)nc12,18.1%
15,CCCN1C2CCCC1CC(NC(=O)c1cccc(OC)c1)C2 (stereo unspecified),0.9%
16,Cc1ccc2[nH]cc(CCNC(=O)C3CCCCC3)c2c1,0.6%
